KB-V1 cytotox: KB-V1 MDR subline cytotoxicity; KB-V1 MDR cells viability, CellTiter-Glo, 72 h; Potency, µM (highest dose often 46.1 µM), hits mostly cytotoxic; 3.4% of 400,000 active; AID 1347076; further: nearly all actives have a fitted effect of over 60% in size
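Luminescent ATP read-out (CellTiter-Glo, 10 min) measures survival of drug-selected KB-V1 MDR cells after 72 h, 37 degrees C compound exposure. Medium: phenol-red-free DMEM, 10% FBS. Values from fitted concentration-response curves.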
KB-3-1 cytotox: KB-3-1 parental cell cytotoxicity | KB-3-1 viability, CellTiter-Glo ATP luminescence, 72 h | Potency, µM (doses to about 46.1 µM), actives largely listed as cytotoxic | 1.4% of 400,000 active | AID 1347075; further: nearly all actives have a fitted effect of over 60% in size
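Multi-concentration cytotoxicity screen in KB-3-1 cells grown in DMEM lacking phenol red with 10% FBS. After 72 h at 37 °C with compound, ATP-dependent luminescence was recorded.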
MCF10A rerep: induces DNA re-replication in MCF 10a normal breast cells; 2.9% of 350,000 active; Potency, µM (titrated, usually from 46.1 µM), hits mostly activators; AID 624296; MCF 10A DNA re-replication, Hoechst nuclear intensity, 48 h; further: nearly all actives have a fitted effect of over 50% in size
D3 antag: antagonists of human D3 dopamine receptor. AID 652054. P35462. 2.5% of 360,000 active. D3R cells, DiscoveRx beta-arrestin luminescence, antagonist mode; stronger effect = lower value. max response, negative = inhibition, %; in the data active means max response below about -50%; inconclusive means no clear call, values can overlap the other calls
Target sequence (P35462 whole entry, looked up): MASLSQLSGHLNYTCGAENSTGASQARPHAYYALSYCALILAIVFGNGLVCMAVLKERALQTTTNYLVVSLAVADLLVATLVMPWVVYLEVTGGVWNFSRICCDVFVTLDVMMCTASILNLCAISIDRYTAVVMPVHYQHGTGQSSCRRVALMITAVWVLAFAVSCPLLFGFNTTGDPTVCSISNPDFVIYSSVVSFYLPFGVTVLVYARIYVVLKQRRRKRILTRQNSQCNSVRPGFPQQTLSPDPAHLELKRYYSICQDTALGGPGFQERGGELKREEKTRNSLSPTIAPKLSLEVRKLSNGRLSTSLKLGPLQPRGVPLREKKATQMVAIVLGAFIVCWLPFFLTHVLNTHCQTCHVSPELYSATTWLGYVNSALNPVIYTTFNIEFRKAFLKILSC
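Cells plated overnight at 1500 cells/well, then exposed to library compounds with dopamine controls for 90 minutes at 37 degrees C. DiscoveRx reagent added for 30–60 minutes at room temperature; luminescence read, quantitative HTS format.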
SW480 rereplic: DNA re-replication induction in SW480 cells; 1.8% of 340,000 active; Potency, µM (top dose mostly 46.1 µM), actives largely listed as activators; SW480 DNA re-replication, Hoechst DNA content imaging, 48 h; further: nearly all actives have a fitted effect of over 55% in size
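250 cells/well; 23 nL cpd via pin tool; 48 hr, 37 C, 5% CO2; Hoechst 40 min; imager read of total nuclear intensity, ex 405/em 500-530 nm.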
DRD3 agonist: agonists of human D3 dopamine receptor; P35462; D3R DiscoveRx beta-arrestin cells, luminescence, 90 min; max activation, %; 0.58% of 410,000 active; AID 652048; in the data active means max activation above about 30%
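Agonist-mode cell screen: cells plated at 1500/well and incubated overnight at 37 °C, then exposed to library compounds for 90 min at 37 °C. Detection reagent was added for 30–60 min at room temperature, and luminescence was read.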
Of the large screens only hits and unclear results are named; the others gave an inactive call; ! = not active in a repeat. Sampled rows, rich in hits. Any-hit rate of the full collection: about 8.9%. Unless noted, the call rests on the fitted dose curve; in most records, active means well fitted curve in the direction sought with a large enough effect; inconclusive means small, poorly fitted or top-dose-only effect, or another doubt; inactive means no such curve, though single readings can be large; an effect the other way counts as inactive or inconclusive.

COC(=O)C1=C(C)N(Cc2ccccc2)C(=NCC(C)C)N[C@H]1c1ccccc1	KB-3-1 cytotox inconclusive, MCF10A rerep inconclusive
COc1ccc(-c2cc(C(=O)N(C)CC(=O)Nc3ccccc3C(F)(F)F)c3ccccc3n2)cc1OC	MCF10A rerep inconclusive
Cc1ccc(-n2[nH]c(C)c(/C=N/c3ccccn3)c2=O)cc1	KB-3-1 cytotox inconclusive
CCn1c(=S)sc2c(=O)n(CC(=O)Nc3ccccc3C(F)(F)F)c(C)nc21	DRD3 agonist 32
O=C(O)c1ccc(Nc2nc3ccccc3c3nncn23)cc1	none (no result: MCF10A rerep, D3 antag, SW480 rereplic)
COc1cccc(C(=O)n2nc(-c3cccnc3)nc2NCc2ccc(F)cc2)c1	none (no result: MCF10A rerep, D3 antag, SW480 rereplic)
N=c1c(C(=O)NCC2CCCO2)cc2c(=O)n3ccccc3nc2n1Cc1ccccc1Cl (centres undefined)	KB-3-1 cytotox inconclusive, MCF10A rerep 3.3µM, SW480 rereplic 21µM
O=C(O)c1ccc(Nc2nc(-c3cc4ccccc4oc3=O)cs2)cc1O	MCF10A rerep 13µM, SW480 rereplic inconclusive
Cc1onc(-c2ccccc2)c1C(=O)NNC(=S)NC(=O)/C=C/c1ccccc1	KB-V1 cytotox 2.91µM, KB-3-1 cytotox inconclusive, MCF10A rerep inconclusive, SW480 rereplic inconclusive
COc1ccc(CCNC(=O)c2cc3c(=O)n4ccccc4nc3n(CC3CCCO3)c2=N)cc1 (centres undefined)	MCF10A rerep inconclusive
O=C(N/N=C/c1ccccc1)c1c(O)c2ccccc2[nH]c1=O	KB-V1 cytotox inconclusive, KB-3-1 cytotox 23µM
O=C(Nc1cccc(-c2cn3ccccc3n2)c1)C1CC1	KB-V1 cytotox 18.4µM, KB-3-1 cytotox inconclusive, MCF10A rerep inconclusive
Cn1c(C=O)c(C#CC(C)(C)O)c2ccccc21	none
N#CCCN1CCN(Cc2cc(-c3ccccc3)ccc2O)CC1	KB-V1 cytotox 21µM, MCF10A rerep inconclusive, D3 antag -96
CSc1ccc(CCNC(=O)C2CCCN(S(=O)(=O)N(C)c3ccc(F)cc3)C2)cc1 (centres undefined)	KB-V1 cytotox inconclusive (no result: MCF10A rerep, D3 antag, SW480 rereplic)
CCOc1ccc(NC(=O)NCCn2nnc3cc(S(=O)(=O)N(C)C)ccc32)cc1	none (no result: MCF10A rerep, D3 antag, SW480 rereplic)
CC(C)(C)NC(=O)C(c1ccc(F)cc1)N(Cc1ccco1)C(=O)c1csnn1 (centres undefined)	none
Cc1c(CCC(=O)N2CCCCC2)c(=O)oc2cc3occ(C(C)(C)C)c3cc12	none (no result: KB-V1 cytotox, KB-3-1 cytotox, MCF10A rerep, D3 antag, SW480 rereplic)
COc1cccc(/C=C/C(=O)OCC(=O)Nc2cccc(S(=O)(=O)NC3=NCCCCC3)c2)c1	none
C=CCN1CCN(C(=O)c2cc3c(s2)CCC(CC)C3)CC1 (centres undefined)	D3 antag -91
COc1cc2nc(N3CCN(C(=O)C4COc5ccccc5O4)CC3)nc(N)c2cc1OC (centres undefined)	MCF10A rerep 15µM!, SW480 rereplic 21µM!
Cc1cc(C)c(C)c(OCCNCc2ccccc2)c1	KB-V1 cytotox inconclusive, MCF10A rerep inconclusive, D3 antag -77
CCOC(=O)/C(C#N)=N/Nc1c(C)n(C)n(-c2ccccc2)c1=O	none
O=C(NNC(=S)NC1CCCCC1)c1sc2ccccc2c1Cl	KB-V1 cytotox 18µM, MCF10A rerep inconclusive, D3 antag -64 (no result: SW480 rereplic)
O=C(Nc1nc(-c2cc(Cl)sc2Cl)cs1)c1ccccc1	KB-3-1 cytotox inconclusive, MCF10A rerep 21µM
COc1ccc(-n2cc(CN[C@H]3CCCCNC3=O)c(-c3cccc(F)c3)n2)cc1	none
CCOC(=O)c1c(NC(=O)c2ccc(S(=O)(=O)N(C)C3CCCCC3)cc2)sc2c1CCN(C(C)C)C2	none (no result: MCF10A rerep, D3 antag, SW480 rereplic)
COc1ccc(-n2c(-c3ccc(Br)cc3)n[nH]c2=S)cc1	D3 antag inconclusive
OCc1nc2ccccc2n1C/C=C/c1ccccc1	none
Cc1[nH]c2c(Cl)cccc2c(=O)c1CN1CCCCCC1	KB-3-1 cytotox inconclusive, D3 antag -90

Bioassay records (PubChem BioAssay)
